Assay outcomes deposited in PubChem BioAssay by The Scripps Research Institute Molecular Screening Center.
Only some compounds are listed: those with a hit (about 1.1% of all), similar ones and a draw of the others.
HTR5A inv ctr – HTR5A inverse agonism, opioid heterodimer counter-screen; P47898; HTR5A cell line, luminescence; inhibition, % at 9.3 µM; actives 0.083% (n = 340,000); AID 504634; in the data active = inhibition mostly above about 23%, no sharp cut-off; inactive = mostly below about 18%;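 note: 0% = cells with DMSO and 100% = no-cell wells with DMSO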
HTR5A ag – activates human HTR5A in OPRM1-OPRD1 agonist counter-screen; P47898; HTR5A agonist assay, luminescence, cell-based; activation, % at 9.3 µM; actives 0.61% (n = 340,000); in the data active = activation mostly above about 9.5%, no sharp cut-off; inactive = mostly below about 7.6%;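 note: 0% = cells with vehicle only and 100% = reference agonist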
OPRM1-OPRD1 ag – OPRM1-OPRD1 heterodimerization agonism; P35372+P41143; activation, % at 9.3 µM; actives 0.3% (n = 340,000); cells, luminescence; in the data active = activation above about 18%;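 note: 0% = vehicle-treated cells and 100% = reference agonist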
Target sequence (P35372 whole entry, looked up): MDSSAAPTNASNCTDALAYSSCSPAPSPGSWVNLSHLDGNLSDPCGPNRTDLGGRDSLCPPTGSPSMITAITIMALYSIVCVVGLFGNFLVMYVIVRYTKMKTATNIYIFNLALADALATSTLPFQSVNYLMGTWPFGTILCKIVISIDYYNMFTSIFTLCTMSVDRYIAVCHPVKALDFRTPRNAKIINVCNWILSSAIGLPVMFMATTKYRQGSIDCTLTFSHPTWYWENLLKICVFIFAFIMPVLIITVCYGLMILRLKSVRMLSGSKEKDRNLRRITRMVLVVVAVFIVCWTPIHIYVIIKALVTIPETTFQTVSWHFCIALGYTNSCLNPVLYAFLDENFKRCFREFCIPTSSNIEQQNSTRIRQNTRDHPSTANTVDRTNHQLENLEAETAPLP
Target sequence (P41143 whole entry, looked up): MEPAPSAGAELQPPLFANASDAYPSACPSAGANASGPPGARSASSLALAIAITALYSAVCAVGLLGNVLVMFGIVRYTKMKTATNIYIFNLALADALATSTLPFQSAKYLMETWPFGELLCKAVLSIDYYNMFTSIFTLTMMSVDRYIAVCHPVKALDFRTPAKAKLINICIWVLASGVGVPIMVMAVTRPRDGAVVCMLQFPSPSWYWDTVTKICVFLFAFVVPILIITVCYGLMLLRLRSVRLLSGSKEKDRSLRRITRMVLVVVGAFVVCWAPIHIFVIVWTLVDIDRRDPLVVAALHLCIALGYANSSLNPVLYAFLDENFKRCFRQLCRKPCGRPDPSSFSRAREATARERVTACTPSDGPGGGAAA
MOR-DOR inv ag – inverse agonists of human mu-delta opioid receptor heterodimerization | inhibition, % at 9.3 µM | AID 504357 | cell-based MOR-DOR heterodimer luminescence, inverse agonism | P35372+P41143 | actives 0.21% (n = 340,000); in the data active = inhibition above about 22%, passing the limit was not always enough;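 note: 0% = cells with DMSO and 100% = wells without cells with DMSO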
Active calls of the source: *.

Cc1cc2[nH]c3c(c[n+](C)c4ccccc34)c2cc1C was read as HTR5A inv ctr 10.2, HTR5A ag -4.1, OPRM1-OPRD1 ag 15.0 and MOR-DOR inv ag -97.8.
COc1cc(/C=N\NC(=O)c2ccc(-c3ccccc3)cc2)ccc1OCC(N)=O was read as HTR5A inv ctr -35.7, HTR5A ag 10.7*, OPRM1-OPRD1 ag 19.9* and MOR-DOR inv ag -106.7.
`Cc1[nH]c2ccc(C(=O)N3CCCCC3)cc2c1C` gave HTR5A inv ctr -0.7, HTR5A ag 0.2, OPRM1-OPRD1 ag 1.1 and MOR-DOR inv ag -5.0.
Screening O=Cc1cn(-c2ccccc2)nc1-c1ccc(F)cc1 returned HTR5A inv ctr -5.8, HTR5A ag 1.5, OPRM1-OPRD1 ag 9.5 and MOR-DOR inv ag -47.4.
`COc1ccccc1-c1nnc(-c2ccc(N3CCOCC3)cc2)o1` gave HTR5A inv ctr -10.3, HTR5A ag 3.8, OPRM1-OPRD1 ag -0.8 and MOR-DOR inv ag 4.6.
`C=C(C)Cn1c(SCC#N)nc2ccccc2c1=O` gave HTR5A inv ctr -2.8, HTR5A ag -0.8, OPRM1-OPRD1 ag -3.9 and MOR-DOR inv ag 17.4.
Screening COc1ccc(NS(=O)(=O)c2cc(C(=O)O)ccc2C)cc1 returned HTR5A inv ctr -28.8, HTR5A ag 12.0*, OPRM1-OPRD1 ag -0.8 and MOR-DOR inv ag 4.6.
Screening CO/N=C(/CNC(=O)c1ccccc1Cl)c1ccc(Cl)cc1 returned HTR5A inv ctr -3.3, HTR5A ag 2.0, OPRM1-OPRD1 ag -0.6 and MOR-DOR inv ag 3.7.
`COc1ccc(/C=C2\N=C(C)N(c3ccc4ccccc4c3)C2=O)cc1OC` gave HTR5A inv ctr 6.6, HTR5A ag -2.6, OPRM1-OPRD1 ag -2.0 and MOR-DOR inv ag 12.9.
`CCOc1ccc(CCNC(=O)C2CCC(=O)N2CCc2ccccc2)cc1OCC` (stereo not drawn) gave HTR5A inv ctr -6.2, HTR5A ag 1.5, OPRM1-OPRD1 ag -2.7 and MOR-DOR inv ag 13.7.
CCC1Nc2ncnc(N3CCN(c4ccccn4)CC3)c2N(Cc2ccc(Cl)cc2)C1=O (stereo not drawn) was read as HTR5A inv ctr 77.0*, HTR5A ag -29.1, OPRM1-OPRD1 ag -13.8 and MOR-DOR inv ag 80.0*.
For COc1cccc(-c2nc(NCc3cccnc3)c3ccccc3n2)c1O the results were HTR5A inv ctr -38.7, HTR5A ag 11.0*, OPRM1-OPRD1 ag -1.2 and MOR-DOR inv ag 5.2.
For N#Cc1ccc(COc2cccc3cccnc23)cc1 the results were HTR5A inv ctr -10.1, HTR5A ag 13.7*, OPRM1-OPRD1 ag 1.7 and MOR-DOR inv ag -10.9.
For O=C(O)c1ccc(CNS(=O)(=O)c2ccc3ccccc3c2)cc1 the results were HTR5A inv ctr -26.3, HTR5A ag 9.9*, OPRM1-OPRD1 ag -0.5 and MOR-DOR inv ag 3.5.
For Cc1cc(-n2c(SCC(=O)Nc3ccc(F)c(F)c3)nc3n[nH]c(C)c3c2=N)ccc1Cl the results were HTR5A inv ctr -39.9, HTR5A ag 9.8*, OPRM1-OPRD1 ag 6.3 and MOR-DOR inv ag -33.7.
`CCOc1cc(N2CCOCC2)c(OCC)cc1NC(=O)c1cc(C)cc(C)c1` gave HTR5A inv ctr 2.1, HTR5A ag 1.0, OPRM1-OPRD1 ag 1.0 and MOR-DOR inv ag -4.7.
For Cc1ccc(-c2csc(NC(=O)CSc3nnc4c(n3)[nH]c3ccccc34)n2)cc1 the results were HTR5A inv ctr -49.1, HTR5A ag 13.4*, OPRM1-OPRD1 ag 5.4 and MOR-DOR inv ag -28.0.
For Cc1ccc(C)c(-n2c(SCC(=O)N3CCC(C(=O)O)CC3)nnc2-c2cccc(Cl)c2)c1 the results were HTR5A inv ctr 6.7, HTR5A ag -2.7, OPRM1-OPRD1 ag -0.3 and MOR-DOR inv ag 1.7.
Screening CCCOc1ccc(-c2c(C(=O)N/N=C/c3ccc(C)o3)nnn2-c2nonc2N)cc1 returned HTR5A inv ctr -37.2, HTR5A ag 9.8*, OPRM1-OPRD1 ag 19.4* and MOR-DOR inv ag -101.0.
Screening Cc1nn(-c2ccccc2)c(Cl)c1C(=O)NCC(C)C returned HTR5A inv ctr 10.0, HTR5A ag -4.6, OPRM1-OPRD1 ag -3.2 and MOR-DOR inv ag 15.9.
CC1(C)CC(=O)c2cc(C(=O)Nn3cnnc3)c(=O)n(-c3ccccc3)c2C1 was read as HTR5A inv ctr 14.2, HTR5A ag -5.6, OPRM1-OPRD1 ag -2.2 and MOR-DOR inv ag 12.4.
Screening Cc1nc2sc(C(c3ccc(Cl)cc3)N3CC(C)OC(C)C3)c(O)n2n1 (stereo not drawn) returned HTR5A inv ctr -25.3, HTR5A ag 11.3*, OPRM1-OPRD1 ag 1.3 and MOR-DOR inv ag -7.9.
`C=CCNC(=S)N1CCN(S(=O)(=O)c2ccc(C)cc2)CC1` gave HTR5A inv ctr -11.2, HTR5A ag 12.4*, OPRM1-OPRD1 ag -0.8 and MOR-DOR inv ag 4.1.
Screening CCCn1c(SCC(=O)Nc2nc3ccccc3s2)nc2c1c(=O)n(C)c(=O)n2C returned HTR5A inv ctr -12.9, HTR5A ag -2.8, OPRM1-OPRD1 ag -1.7 and MOR-DOR inv ag 10.0.
O=C1CC(c2cccc(Cl)c2)Cc2nc(N3CCOCC3)ncc21 (stereo not drawn) was read as HTR5A inv ctr 13.2, HTR5A ag 12.9*, OPRM1-OPRD1 ag -0.4 and MOR-DOR inv ag 1.8.
O=C(CCl)N(c1ccccc1)c1c[nH]c2ccccc12 was read as HTR5A inv ctr -103.1, HTR5A ag 40.0*, OPRM1-OPRD1 ag 38.9* and MOR-DOR inv ag -194.8.
Screening O=C(Nc1ccc(SC(F)F)cc1)C1=CC=CN2CCS(=O)(=O)N=C12 returned HTR5A inv ctr -8.7, HTR5A ag 1.5, OPRM1-OPRD1 ag -4.2 and MOR-DOR inv ag 15.9.
For COCCN(C(=O)c1cc(-c2ccccc2Cl)nc2ccccc12)c1c(N)n(CC(C)C)c(=O)[nH]c1=O the results were HTR5A inv ctr 5.4, HTR5A ag -0.6, OPRM1-OPRD1 ag -4.0 and MOR-DOR inv ag 16.0.
For CCOC(=O)c1c(C)c(-c2ccccc2)n(CC(=O)NCCC(C)C)c1C the results were HTR5A inv ctr 0.3, HTR5A ag -2.6, OPRM1-OPRD1 ag -3.0 and MOR-DOR inv ag 16.3.
Screening O=C(CCc1nc(-c2cccs2)no1)Nc1cnc2ccccc2c1 returned HTR5A inv ctr -21.1, HTR5A ag 3.0, OPRM1-OPRD1 ag -0.2 and MOR-DOR inv ag 0.8.
NS(=O)(=O)c1ccc(NC(=O)COC(=O)c2cn(-c3ccccc3)nc2-c2ccc(F)cc2)cc1 was read as HTR5A inv ctr -42.8, HTR5A ag 11.7*, OPRM1-OPRD1 ag 3.6 and MOR-DOR inv ag -18.7.
Screening C#Cc1cccc(-n2nnc(C(C)=O)c2C)c1 returned HTR5A inv ctr -1.7, HTR5A ag 0.7, OPRM1-OPRD1 ag -0.4 and MOR-DOR inv ag 2.1.
O=Cc1s/c(=N\S(=O)(=O)c2ccccc2)n(CCCCl)c1Cl was read as HTR5A inv ctr 9.2, HTR5A ag -3.6, OPRM1-OPRD1 ag -7.4 and MOR-DOR inv ag 33.8*.
For O=C(Nc1ccccc1)C(Cl)C(=O)c1ccccc1 (stereo not drawn) the results were HTR5A inv ctr 50.7*, HTR5A ag -13.4, OPRM1-OPRD1 ag -19.1 and MOR-DOR inv ag 95.6*.
`CC1CN(c2ncnc3c2c(-c2ccccc2)cn3-c2ccc(F)cc2)CC(C)O1` (stereo not drawn) gave HTR5A inv ctr 77.0*, HTR5A ag -20.8, OPRM1-OPRD1 ag -12.8 and MOR-DOR inv ag 61.9*.
